# Only some compounds are listed: those with a hit (about 2.3% of all), similar ones and a draw of the others.
# Fam108B inh – counter-screen for RBBP9 inhibitors: inhibitors of mouse Fam108B; AID 1947; 0.33% of 300,000 active; inhibition, % at 9.51 µM; recombinant Fam108B, FP-Rh probe fluorescence polarization;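 active = inhibition above the screen mean inhibition plus 3 SD, computed separately per campaign, cut at about 18% in these data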;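 also: inhibitors lower polarization as less probe binds the enzyme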
# PME-1 primary – blocks human protein phosphatase methylesterase 1; inhibition, % at 5.9 µM; recombinant PME-1, FP-Rh probe fluorescence polarization; 0.53% of 320,000 active; Q9Y570; AID 2130;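 active = inhibition above the campaign mean of all compounds plus 3 SD, cut at about 26% in these data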;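 also: competitive labeling of PME-1 active site by serine hydrolase directed probe; 0% = PME-1 with DMSO and 100% = wells lacking PME-1 enzyme; inhibitors block probe labeling so polarization falls and inhibition rises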
# GSTO1 counter – counter-screen for RBBP9 inhibitors: inhibitors of human GSTO1; recombinant GSTO1, activity-based probe fluorescence polarization; inhibition, % at 5.96 µM; 1.1% of 300,000 active;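 active = inhibition above the campaign mean inhibition plus 3 SD, cut at about 35% in these data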;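 also: 0% = GSTO1-1 with DMSO and 100% = wells lacking GSTO1-1 enzyme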
# pPAFAH FP inh – pPAFAH (human) enzyme inhibition | recombinant pPAFAH, FP-rhodamine probe fluorescence polarization | inhibition, % at 3.39 µM | 1.5% of 330,000 active | AID 463082;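 active = inhibition above the mean inhibition across the screen plus 3 SD, cut at about 25% in these data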;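 also: inhibitors block binding of the rhodamine activity-based probe so polarization drops; 0% = enzyme with DMSO and 100% = wells lacking pPAFAH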
# PAD4 FP inh – PAD4 (human) enzyme inhibition; AID 485272; recombinant PAD4, RCA probe fluorescence polarization; 0.41% of 330,000 active; inhibition, % at 6.36 µM; Q9UM07;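 active = percent inhibition above a cutoff equal to the mean of all tested compounds plus 3 SD, cut at about 15% in these data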;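 also: 0% = PAD4 with RCA probe and DMSO and 100% = probe without PAD4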
# Target sequence (Q9UM07 whole entry, looked up): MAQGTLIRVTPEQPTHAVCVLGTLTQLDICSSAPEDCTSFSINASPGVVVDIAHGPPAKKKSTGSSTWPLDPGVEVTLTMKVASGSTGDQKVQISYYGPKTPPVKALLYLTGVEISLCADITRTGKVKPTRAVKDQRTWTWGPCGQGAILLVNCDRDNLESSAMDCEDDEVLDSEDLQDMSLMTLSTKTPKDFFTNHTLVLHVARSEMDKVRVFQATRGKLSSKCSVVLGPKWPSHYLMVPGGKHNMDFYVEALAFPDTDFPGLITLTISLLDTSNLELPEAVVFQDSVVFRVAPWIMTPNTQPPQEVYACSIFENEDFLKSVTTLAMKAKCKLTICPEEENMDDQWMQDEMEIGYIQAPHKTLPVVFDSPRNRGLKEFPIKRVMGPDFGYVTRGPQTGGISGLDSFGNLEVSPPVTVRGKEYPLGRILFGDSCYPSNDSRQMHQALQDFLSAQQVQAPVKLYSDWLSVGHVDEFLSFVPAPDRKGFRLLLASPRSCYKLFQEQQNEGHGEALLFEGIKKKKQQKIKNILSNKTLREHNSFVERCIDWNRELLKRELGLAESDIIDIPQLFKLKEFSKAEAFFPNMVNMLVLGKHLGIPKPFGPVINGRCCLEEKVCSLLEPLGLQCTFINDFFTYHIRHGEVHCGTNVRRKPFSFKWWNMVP
# * hit, by the source's call; nt = not tested or not shown.
SMILES,Fam108B inh,PME-1 primary,GSTO1 counter,pPAFAH FP inh,PAD4 FP inh
COc1ccc(NS(=O)(=O)c2cc(NC(=O)Cc3cccs3)ccc2C)cc1,-3,1,5,7,-1
CCOc1cccc(C(=O)Nc2ccc(N(CC)CC)cc2)c1,0,2,6,10,-4
CCCNC(=O)Cn1c(=O)oc2ccccc21,-2,-2,-1,4,3
CC(C)(C)c1ccc2c(c1)OC(C(=O)N/N=C/c1ccc([N+](=O)[O-])o1)CO2 (centres undefined),-1,-1,19,28*,-9
Cc1ccc(NS(=O)(=O)c2ccc(CCC(=O)NCc3ccccn3)cc2)cc1,1,4,7,32*,0
Cc1cc(-n2c(C)cc(C(=O)CCl)c2C)no1,-1,-4,83*,5,3
CCOc1c(O)ccc(/C=C2\SC(=S)NC2=O)c1[N+](=O)[O-],10,-2,56*,9,-17
CCN(CC)C(=O)C[n+]1cccc(C(N)=O)c1,-5,-3,-3,1,-1
CCOC(=O)c1c(NC(=O)CSc2nnc(C)c(=O)[nH]2)sc(C)c1-c1ccc(C)cc1,-5,-9,-15,29*,-5
O=C(NNC(=O)c1cc2ccccc2cc1O)Nc1ccc(Br)cc1,2,1,8,26*,1
CCOC(=O)c1sc(Nc2nc3cc4c(cc3s2)OCO4)cc1C,4,61*,-3,4,-2
Cc1nc(N2CCCCC2)sc1C(=O)c1cccc([N+](=O)[O-])c1,-3,-3,21,11,-4
CCCCN(C)CCNC(=O)C1CCN(S(=O)(=O)c2cccc3nsnc23)CC1,1,1,5,-1,-4
Cc1c(N2CCCC2)cc2c(c1NC(=O)c1ccccc1Cl)C(C)(C)CC2(C)C,-8,2,-10,8,-15
CC(C)Cc1nnc(NC(=O)CSc2nc(N)cc(=O)[nH]2)s1,-2,-1,47*,6,0
COc1ccc(C(=O)NNC2CC(=O)N(Cc3ccc(Cl)cc3)C2=O)cc1OC (centres undefined),1,0,5,33*,4
CN(Cc1ccc(F)cc1)C(=O)c1cccc(NS(=O)(=O)c2ccccc2)c1,1,1,6,25*,-6
COc1ccc2oc(=O)c(/C(N)=N/NC(=O)c3ccncc3)cc2c1,1,2,3,1,-5
Cc1cc(C(=O)N/N=C2\CC(=O)c3ccccc32)c(C)n1-c1ccccc1,2,-12,26,31*,-8
O=c1cc(-c2ccccc2)nc(Cc2c(Cl)cccc2Cl)[nH]1,-6,0,5,1,3
CCCNC(=O)COc1ccc(S(=O)(=O)Nc2ccc(C)cc2)cc1,4,5,3,30*,1
Cc1ccc(NC(=O)NNC(=O)c2snnc2C)cc1,2,-1,11,0,1
Cc1ccc(NS(=O)(=O)Cc2ccccc2)cc1Cl,0,-1,5,14,-4
O=C(CC(=O)c1ccccc1)Nc1cccnc1,1,-5,-2,-4,1
CCS(=O)(=O)c1ncc(Cl)c(C(=O)Nc2ccc(S(=O)(=O)N(C)c3ccccc3)cc2)n1,-1,-16,-2,-15,-12
SMILES,Fam108B inh,PME-1 primary,GSTO1 counter,pPAFAH FP inh,PAD4 FP inh
O=C(CCNC(=O)c1ccc(Br)cc1)Nc1ccc(S(=O)(=O)Nc2ncccn2)cc1,2,4,-8,28*,-1
O=C(O)c1ccc(Cl)c2c1C1C=CCC1C(c1ccccn1)N2 (centres undefined),7,-7,11,58*,12
COc1ccc2c(-c3ccccc3)cc(SCC(=O)N(C)C)nc2c1,-7,2,-11,33*,-2
COc1cc2c(cc1NC(=S)Nc1cccc(C)c1)oc1ccccc12,5,7,36*,1,4
O=C(CCCN1C(=O)c2cccc3cccc(c23)C1=O)NCc1ccco1,1,8,1,2,-3
CC(C)N1CC2=C(OC(N)=C(C#N)C2c2cccnc2)/C(=C/c2cccnc2)C1 (centres undefined),3,6,6,6,16*
CCOc1ccc(S(=O)(=O)NCCC(=O)OCC(=O)NC(=O)c2cccn2C)cc1,nt,nt,nt,25*,3
O=C(CSc1n[nH]c(-c2ccco2)n1)Nc1ccccc1Cl,-2,-1,3,1,2
CN(CC(=O)Nc1ccc(F)cc1)C(=O)CN1C(=O)c2ccccc2C1=O,nt,-3,nt,1,-1
S=c1[nH]nc(COc2ccccc2)n1/N=C/c1ccncc1,-3,-1,1,3,-5
COc1ccc(C(=O)N2CCN(c3ccc(NC(=O)Cc4ccccc4)cc3)CC2)cc1,1,0,-2,10,-11
COc1ccc(/C=C(/NC(=O)c2cccc([N+](=O)[O-])c2)C(=O)O)cc1,-3,-7,-1,1,-5
COc1ccc2c(c1)oc(=O)c1cc(OC)ccc12,-12,-4,-10,-5,-8
CN(C(=O)COC(=O)c1cc(-c2ccccc2Cl)nc2ccccc12)C1CCS(=O)(=O)C1 (centres undefined),-4,-10,-4,27*,2
Cc1cccc(C)c1NC(=O)CN(C)C(=O)c1cccc(NS(=O)(=O)c2ccccc2)c1,-3,-1,-9,30*,-3
O=C(c1ccco1)c1coc2c1cc(O)c1ccccc12,7,11,43*,9,-5
Cc1cccc(N2CCN(C(=O)N3CCCCC3)CC2)c1C,-2,1,1,29*,3
Cc1ccc2c3c(cccc13)-c1ccccc1C2=O,-6,-3,-4,2,0
Cc1ccccc1NS(=O)(=O)c1ccc(OCC(=O)N2CCCC2)cc1,0,3,0,22,-3
Cc1ccc(OCC(=O)c2ccc(Cl)s2)c([N+](=O)[O-])n1,1,5,23,25*,-7
CCCCCCCCCCC[C@@H](C[C@@H]1OC(=O)[C@H]1CCCCCC)OC(=O)[C@H](CC(C)C)NC=O,4,-3,7,93*,2
CC(C)(C)OC(=O)N1CCC(NC(=O)c2nc[nH]c2C(=O)NCC(=O)OCc2ccccc2)CC1,-3,4,0,33*,2
O=C(N=Nc1c(O)n(Cc2ccccc2)c2ccccc12)c1cc2ccccc2cc1O,1,51*,-2,11,-2
COc1cccc(N(C(=O)c2snc(C(N)=O)c2N)C(C(=O)NCC2CCCO2)c2cccs2)c1 (centres undefined),0,-5,-3,2,-5
COC(=O)c1c(C)[nH]c(C(=O)C(C)OC(=O)C2CC2C)c1C (centres undefined),nt,0,nt,5,0
CCOC(=O)C1CCCN(C(=O)Cn2nc(C)n3c(cc4c(OC)cccc43)c2=O)C1 (centres undefined),0,-3,1,6,0
CC1=CC(C)(C)Nc2ccc(OC(=O)CN3C(=O)c4cccc5cccc(c45)C3=O)cc21,6,7,37*,9,-12
N#Cc1c(-c2ccccc2)nc(SCC(=O)Nc2ccccc2)[nH]c1=O,0,0,-8,-2,0

# Screening results (PubChem)
